# Results from PubChem BioAssay (NCATS).
# Results filed as inconclusive are left out. Activity calls are given as the source filed them. The call rests on the fitted dose curve; in most records, active means well fitted inhibition curve with a large enough effect; inconclusive means small, poorly fitted or top-dose-only effect; inactive means flat fitted curve, though single readings scatter. Non-standard residues stand in square brackets, D forms with d. Residues, ends and D or L forms follow the SMILES beside them.
# Tested on: Zika virus NS2B-NS3 protease
# Assay: Primary screen GU AMC qHTS for Zika virus inhibitors (AID 1347154); further: nearly all actives have a fitted effect of over 70% in size;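 on activity change, negative = inhibition: 0% = no-inhibitor control and -100% = no-enzyme control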
# Details: Zika NS2B-NS3 unlinked protease, AMC fluorogenic substrate; series mostly up to 54.1 µM; activity change, negative = inhibition: at the top concentration
# Excerpt: Avindra Nath, Ph.D., National Institute of Neurological Disorders and Stroke (NINDS), Bethesda, MD
# Radhakrishnan Padmanabhan, Ph.D., Georgetown University (GU), Washington D.C.
# Zika Virus causes congenital defects, including microcephaly and is associated with Guillain-Barre syndrome, eningoencephalitis and myelitis in infected adult. […] Using a target-based approach, we hope to establish a screening paradigm to uncover novel, cell-active NS2B-NS3 protease (Zika Virus) specific inhibitors from NCATS' collection of small molecules using qHTS.
# Early Translation Branch (ETB)
# National Center for Advancing Translational Sciences (NCATS), Rockville, MD
# National Institute of Health (NIH), Bethesda, Maryland
# Padmanabhan lab provided the NS2B hydrophilic domain and NS3 protease domain in a noncovalent complex used for the unlinked assay. Control compound aprotinin is obtained from Thermo Scientific (#78432; Waltham, Massachusetts). NS2B-NS3 AMC substrate (Bz-Nle-Lys-Arg-Arg-AMC; Nle-KRR-AMC) purchased from Bachem (#I-1995; Torrance, CA). Ac-VKTGKR-AMC purchased from Genscript or Bachem, Ac-FAAGKR-AMC purchased from Genscript, Ac-GLVKRR-AMC purchased from Genscript, Ac-LKKR-AMC purchased from Genscript.
# GU AMC unlinked NS2B-NS3 protease qHTS protocol
# Briefly, 3 microL of Zika virus unlinked NS2B-NS3 protease (25 nM for linked final concentration), in assay buffer (10 mM Tris-HCl pH 8.0 with 0.01% Tween 20) was dispensed into a 1,536-well solid-bottom black plate (Greiner Bio One, Monroe, NC). […] Plates were then read immediately on a ViewLux High-throughput CCD imager (PerkinElmer, Waltham, MA) equipped with standard UV fluorescence optics (340(30) nm excitation, 450(20) nm emission) then incubated (room temperature, protected from light) for 15 minutes (~20% conversion). The change in fluorescence intensity over the 15-minute reaction period was normalized against no-inhibitor and no-enzyme controls and the resulting percent inhibition data were fitted to a 4-parameter Hill equation. Aprotinin was used as the intraplate control.
# Potency means the concentration at half of the fitted maximal effect.
Structure (SMILES),"activity change, negative = inhibition",Potency
CSCC[C@H](C=O)NC(=O)[C@H](CC(C)C)NC(=O)[C@H](CC(C)C)NC(C)=O (Ac-Leu-Leu-[dM]-aldehyde),14.9% (inactive),
CCOC(=O)NC[C@H](Cc1ccc(OCCc2nc(-c3ccccc3)oc2C)cc1)N/C(C)=C\C(=O)c1ccc(C(F)(F)F)cc1,4.81% (inactive),
OC[C@H]1NC[C@H](O)[C@@H](O)[C@H]1O,10.6% (inactive),
CO[C@@]12C[C@@H](COC(=O)c3cncc(Br)c3)CN(C)[C@H]1Cc1cn(C)c3cccc2c13,4.52% (inactive),
C/C(O)=C1\C(=O)[C@@H]2[C@H]3c4c[nH]c5cccc(c45)C[C@H]3C(C)(C)N2C1=O,,inactive
CC[C@]1(O)C[C@@H]2CN(CCc3c([nH]c4ccccc34)[C@](C(=O)OC)(c3cc4c(cc3OC)N(C)[C@H]3[C@](O)(C(=O)OC)[C@@H](C(=O)OC)[C@@]5(CC)C=CCN6CC[C@@]43[C@@H]65)C2)C1,13.3% (inactive),
O=C(Nc1ccccc1)[C@@]12C[C@@H]1/C(=N/O)c1ccccc1O2,-14% (inactive),
O=C(NCCCCCCNC(=O)ON=C1CCCCC1)ON=C1CCCCC1,,inactive
CCN(CC)CCCCN1c2ccccc2Oc2ccc(Cl)cc21,8.25% (inactive),
Cc1ccc(S(=O)(=O)/C=C\C#N)cc1,11.5% (inactive),
Clc1cccc(Nc2nnc(-c3ccccc3)c3ccccc23)c1,,inactive
N[C@H](C(=O)O)c1nn[nH]n1,6.19% (inactive),
C[C@@H](CCCCC(=O)Nc1ccc(C(F)(F)F)cc1)NCCc1cnc[nH]1,8.12% (inactive),
CC(C)[C@@H]1[C@H]2CC[C@H](C2)[C@H]1N,8.91% (inactive),
CC(C)C[C@H](NC(=O)[C@H](Cc1ccccc1)NC(=O)CNC(=O)CNC(=O)[C@@H](N)Cc1ccc(O)cc1)C(=O)N[C@@H](CCCN=C(N)N)C(=O)N[C@@H](CCCN=C(N)N)C(=O)N[C@@H](CCC(N)=O)C(=O)N[C@@H](Cc1ccccc1)C(=O)N[C@@H](CCCCN)C(=O)N[C@H](C(=O)N[C@H](C(=O)N[C@H](C(=O)O)[C@@H](C)O)C(C)C)C(C)C,3.02% [at 6.83 µM] (inactive),
CN(CCc1ccc(Cl)c(Cl)c1)CCN1CCCC1,,inactive
CS(=O)(=O)Nc1ccc([N+](=O)[O-])cc1OC1CCCCC1,,inactive
COc1cccc(NC(=O)/C=C\c2ccc(Cl)cc2)c1,-3.14% (inactive),
CCCCCCCCCCCCCCCC(=O)NC(C)C,4.23% (inactive),
O=c1[nH]cnc2ccccc12,8.45% (inactive),

Structure (SMILES),"activity change, negative = inhibition",Potency
C[C@@](N)(C(=O)O)c1ccc(C(=O)O)cc1,,inactive
Cc1ccc(/C=C2/CNC/C(=C\c3ccc(C)cc3)C2=O)cc1,14.2% (inactive),
C[C@@H]1c2ccccc2CN1CC1=NCCN1,3.32% (inactive),
COc1ccc(/C=C\C(=O)Nc2ccccc2C(=O)O)cc1OC,-19.1% (inactive),
O=C(O)COc1ccc(OCCNC[C@H](O)COc2ccccc2)cc1,1.26% (inactive),
CCCCc1nc2ccn(CC(=O)N(C)C)c(=O)c2n1Cc1ccc(-c2ccccc2-c2nn[nH]n2)cc1,24.4% (inactive),
CCCCCCCCCCCCC(O)C(=O)O (stereo not given),10.2% [at 6.83 µM] (inactive),
N=C(C[C@@H](O)COc1ccccc1-c1ccccc1)N1CCCCC1,2.97% (inactive),
N[C@H](Cn1ccc(=O)n(Cc2ccccc2C(=O)O)c1=O)C(=O)O,9.66% (inactive),
O[C@@H](c1ccccc1)C1CCN(CCc2ccccc2)CC1,9.21% (inactive),
C/C=C/CC(C)C(O)C1C(=O)NC(CC)C(=O)N(C)CC(=O)N(C)C(CC(C)C)C(=O)NC(C(C)C)C(=O)N(C)C(CC(C)C)C(=O)NC(C)C(=O)NC(C)C(=O)N(C)C(CC(C)C)C(=O)N(C)C(CC(C)C)C(=O)N(C)C(C(C)C)C(=O)N1C (stereo not given),5.43% [at 25.8 µM] (inactive),
Fc1ccc([C@H]2CCNC[C@H]2COc2ccc3c(c2)OCO3)cc1,14.1% (inactive),
CCCCCCCCCCCCCCCCOC[C@H](COP(=O)([O-])OCC[N+](C)(C)C)OC(=O)NC,0.721% [at 6.83 µM] (inactive),
C[C@H](NC[C@H](O)CP(=O)(O)CC1CCCCC1)c1ccc(Cl)c(Cl)c1,,inactive
C/C=C\C[C@@H](C)[C@@H](O)[C@H]1C(=O)N[C@@H](CC)C(=O)N(C)CC(=O)N(C)[C@@H](CC(C)C)C(=O)N[C@@H](C(C)C)C(=O)N(C)[C@@H](CC(C)C)C(=O)N[C@@H](C)C(=O)N[C@H](C)C(=O)N(C)[C@@H](CC(C)C)C(=O)N(C)[C@@H](CC(C)C)C(=O)N(C)[C@@H](C(C)C)C(=O)N1C,-1.75% (inactive),
COc1cc2nc(N3CCN(C(=O)[C@H]4CCCO4)CC3)nc(N)c2cc1OC,,26.7 µM (active)
C/C=C1/C(=O)C[C@@H]2[C@H]3CCC4=CC(=O)CC[C@]4(C)[C@@H]3CC[C@]12C,16.5% (inactive),
CCCCCCCC/C=C\C/C=C\C/C=C\CCCC(=O)O,-5.55% [at 6.83 µM] (inactive),
COc1ccc2[nH]c(I)c(CCNC(C)=O)c2c1,,inactive
O=C(O)COc1ccc(OCCNC[C@@H](O)COc2ccccc2)cc1,11.6% (inactive),
